{"source": "PubChem BioAssay", "note": "Active and inactive are the calls of the source.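 Rule for the calls: active = compounds killing one labelled cell type while sparing the other, by normalised counts and ratio limits, not self-fluorescent; inactive = the rest.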", "data": [{"experiment": "EMT-state selective cytotoxicity in co-culture – imaging, PC-3E GFP, TEM4-18 mCherry, primary screen (AID 1345086);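 note: cells exposed to compound for 72 h before imaging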;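 for red/green cell ratio (normalised): normalised mesenchymal count divided by normalised epithelial count so high means epithelial killing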", "conditions": "PC-3E GFP / TEM4-18 mCherry co-culture, imaging cell counts; at 1 µM; actives lie on both sides; counts scaled to control wells, 1 = unselective", "values": [{"smiles": "C[C@]12CCC3c4ccc(OC(=O)c5ccccc5)cc4CCC3C1CC[C@@H]2O", "note": "(stereo not given in full)", "red/green cell ratio (normalised)": "1.1 (inactive)"}, {"smiles": "NCC1O[C@@H](OC2C(N)C[C@@H](N)C(OC3OC(CO)[C@@H](O)C(N)[C@H]3O)[C@H]2O)C(O)[C@@H](O)C1O", "note": "(stereo not given in full)", "red/green cell ratio (normalised)": "1.1 (inactive)"}, {"smiles": "CC(=O)O[C@H]1CC[C@@]2(C)C(CC[C@]3(C)C2CC=C2C4CC(C)(C)CC[C@]4(C)CC[C@]23C)C1(C)C", "note": "(stereo not given in full)", "red/green cell ratio (normalised)": "1.1 (inactive)"}, {"smiles": "COc1cccc(Oc2c(O)cc(C)cc2CC(=O)c2cc(C)cc(O)c2C(=O)c2c(O)cccc2O)c1C(=O)O", "red/green cell ratio (normalised)": "1.1 (inactive)"}, {"smiles": "CC(C)C1=CC2=CCC3[C@](C)(CCC[C@]3(C)C(=O)O)C2CC1", "note": "(stereo not given in full)", "red/green cell ratio (normalised)": "1.12 (inactive)"}, {"smiles": "CC(=O)OC[C@@]1(O)C[C@@]23CCC4c5ccoc5CC[C@]4(C)C2CC[C@@H]1C3", "note": "(stereo not given in full)", "red/green cell ratio (normalised)": "0.98 (inactive)"}, {"smiles": "O=C(NCC[C@H](O)C(=O)O)OCc1ccccc1", "red/green cell ratio (normalised)": "1.04 (inactive)"}, {"smiles": "CC(=O)OCC1O[C@H]2OC(=O)NC2[C@@H](OC(C)=O)C1OC(C)=O", "note": "(stereo not given in full)", "red/green cell ratio (normalised)": "0.82 (inactive)"}, {"smiles": "O=C(O)C(O)C(O)C(O)C(O)C(=O)O", "note": "(stereo not given)", "red/green cell ratio (normalised)": "1.01 (inactive)"}, {"smiles": "CC(C)(C)Oc1c(F)c(F)nc(F)c1Cl", "red/green cell ratio (normalised)": "0.97 (inactive)"}]}, {"experiment": "EMT-state selective cytotoxicity in co-culture – imaging, PC-3E GFP, TEM4-18 mCherry, primary screen (AID 1345086)", "conditions": "PC-3E GFP / TEM4-18 mCherry co-culture, imaging cell counts; measured here: epithelial PC-3E GFP cell survival; at 1 µM", "values": [{"smiles": "C[C@]12CCC3c4ccc(OC(=O)c5ccccc5)cc4CCC3C1CC[C@@H]2O", "note": "(stereo not given in full)", "normalised cell number": 1}, {"smiles": "NCC1O[C@@H](OC2C(N)C[C@@H](N)C(OC3OC(CO)[C@@H](O)C(N)[C@H]3O)[C@H]2O)C(O)[C@@H](O)C1O", "note": "(stereo not given in full)", "normalised cell number": 1.02}, {"smiles": "CC(=O)O[C@H]1CC[C@@]2(C)C(CC[C@]3(C)C2CC=C2C4CC(C)(C)CC[C@]4(C)CC[C@]23C)C1(C)C", "note": "(stereo not given in full)", "normalised cell number": 1.04}, {"smiles": "COc1cccc(Oc2c(O)cc(C)cc2CC(=O)c2cc(C)cc(O)c2C(=O)c2c(O)cccc2O)c1C(=O)O", "normalised cell number": 1.09}, {"smiles": "CC(C)C1=CC2=CCC3[C@](C)(CCC[C@]3(C)C(=O)O)C2CC1", "note": "(stereo not given in full)", "normalised cell number": 0.92}, {"smiles": "CC(=O)OC[C@@]1(O)C[C@@]23CCC4c5ccoc5CC[C@]4(C)C2CC[C@@H]1C3", "note": "(stereo not given in full)", "normalised cell number": 0.89}, {"smiles": "O=C(NCC[C@H](O)C(=O)O)OCc1ccccc1", "normalised cell number": 1.09}, {"smiles": "CC(=O)OCC1O[C@H]2OC(=O)NC2[C@@H](OC(C)=O)C1OC(C)=O", "note": "(stereo not given in full)", "normalised cell number": 1.33}, {"smiles": "O=C(O)C(O)C(O)C(O)C(O)C(=O)O", "note": "(stereo not given)", "normalised cell number": 1.04}, {"smiles": "CC(C)(C)Oc1c(F)c(F)nc(F)c1Cl", "normalised cell number": 0.78}]}]}
